Data reported in ChEMBL document CHEMBL3433997, “St. Jude Leishmania screening dataset” (2016).

How the values were obtained:
Assay type in all cases: functional
[1] = biological target: Solute carrier family 2, facilitated glucose transporter member 1 (Homo sapiens) (UniProt P11166); experiment: ST_JUDE_LEISH: Cytotoxicity at 2uM final concentration against transgenic Leishmania Mexicana promastigotes LmGLUT1 that are glucose transport deficient and complemented with the human glucose transporter GLUT1. Activity is measured by DNA content using SYBR green in vitro
[2] = biological target: Hexose transporter 1 (Plasmodium falciparum) (UniProt O97467); experiment: ST_JUDE_LEISH: Cytotoxicity at 2uM final concentration against transgenic Leishmania Mexicana promastigotes LmPfHT that are glucose transport deficient and complemented with the Plasmodium falciparum hexose transporter. Activity is measured by DNA content using SYBR green in vitro
[3] = biological target: Glucose transporter (Leishmania mexicana) (UniProt O61059); experiment: ST_JUDE_LEISH: Cytotoxicity at 2uM final concentration against transgenic Leishmania Mexicana promastigotes LmGT2 that are glucose transport deficient and complemented with the L. Mexicana glucose transporter 2. Activity is measured by DNA content using SYBR green in vitro

Solute carrier family 2, facilitated glucose transporter member 1 (Homo sapiens), sequence (P11166 whole entry): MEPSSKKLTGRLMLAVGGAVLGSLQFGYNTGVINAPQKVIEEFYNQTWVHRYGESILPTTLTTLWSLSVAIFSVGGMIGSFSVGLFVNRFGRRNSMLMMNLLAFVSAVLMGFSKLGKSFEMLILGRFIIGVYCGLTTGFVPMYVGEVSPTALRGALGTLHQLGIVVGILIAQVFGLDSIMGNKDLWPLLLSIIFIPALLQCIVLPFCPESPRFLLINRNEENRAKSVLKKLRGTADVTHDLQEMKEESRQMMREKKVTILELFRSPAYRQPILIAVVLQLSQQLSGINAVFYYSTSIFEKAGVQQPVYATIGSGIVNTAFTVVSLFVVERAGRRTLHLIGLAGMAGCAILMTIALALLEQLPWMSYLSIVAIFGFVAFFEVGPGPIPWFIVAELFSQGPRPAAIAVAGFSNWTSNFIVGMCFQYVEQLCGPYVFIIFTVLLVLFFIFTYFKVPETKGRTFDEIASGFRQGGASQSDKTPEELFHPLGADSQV

| SMILES | inhibition [1] [%] | inhibition [2] [%] | inhibition [3] [%] |
| --- | --- | --- | --- |
| O=C(Nc1cccc(C(F)(F)F)c1)c1cccc(S(=O)(=O)NCC2CCN(CC3CCCCC3)CC2)c1 | 0.21 | -0.63 | -0.78 |
| CC(C)Cn1c(Sc2ccc(C#N)c([N+](=O)[O-])c2)nnc1-c1cccs1 | 1.53 | 3.14 | 0.24 |
| O=[N+]([O-])c1ccccc1/C=N/Nc1ccnc2cc(Cl)ccc12 | 4.36 | 4.22 | 3.41 |
| COCCOc1ccc(Nc2nccc(-c3c(-c4cccc(NC(=O)c5c(F)cccc5F)c4)nn4ccccc34)n2)cc1F | 7.82 | 10.9 | 1.25 |
| CS(=O)(=O)NCCCNCc1ccc(-c2ccc(-c3nc4cc(C(F)(F)F)ccc4[nH]3)s2)cc1 | 1.6 | 2.03 | 1.6 |
| Cc1ccc(OCC2CCN(c3ncc(C(=O)NCCCN4CCCC4=O)cc3Cl)CC2)cc1 | 1.15 | -1.22 | 0.72 |
| CCCNCc1ccc(-c2ccc(CN(Cc3ccc4c(c3)OCO4)C(=O)Cc3cccnc3)cc2)nc1 | 23.9 | 15.2 | 10.2 |
| Oc1ccccc1CN(CCCN(Cc1ccccn1)Cc1ccccc1O)Cc1ccccn1 | 4.2 | 3.15 | 4.96 |
| Cc1[nH]c(C)c(-c2ccc(-c3ccc4c(c3)OCO4)nc2)c(=O)c1Br | 0.29 | 1.09 | 0.07 |
| O=C(Nc1cncc(NC(=O)c2ccc(Cl)c(Cl)c2)c1)c1ccc(Cl)c(Cl)c1 | 2.62 | 2.96 | -0.68 |
| CCCN(Cc1nnc(-c2cccs2)o1)C(=O)CSc1nnnn1-c1cc(C)cc(C)c1 | 4.84 | 5.88 | 2.71 |
| Cc1ccc(O)cc1Nc1ccnc2cc(-c3cccc(CNCCS(C)(=O)=O)c3)ccc12 | 1.09 | 0.12 | -3.77 |
